The values that follow come from PubChem BioAssay (EPA / NIEHS).

One may read the AC50 as the midpoint of the concentration-response curve, whichever way the signal moves.

Several values for one entry are separate records, joined by “and”; a condition that tells them apart may be missing. Equal values may be shown once. Activity calls are given as the source filed them. The calls were made as follows: active = hit-call score of the fitted dose curve at least 0.9, where 1 is the maximum; inactive = score below 0.9.

A short description of the test: BSK_LPS_SRB: Viability Assessment in the BioMAP Diversity Plus: LPS Assay (AID 2283079).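 Also: fitted in both directions against DMSO so loss or gain of signal counts.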 The settings on record: primary human HUVEC with PBMC. Here is the method:
BSK_LPS is a cell-based, multiplexed-readout assay that uses umbilical vein endothelium and peripheral blood mononuclear cells, a human vascular primary cell co-culture, with measurements taken at 24 hours after chemical dosing in a 96-well plate.BSK_LPS_SRB is an assay component measured in the BSK_LPS assay. It measures 0.1% sulforhodamine related to cell death using Sulforhodamine staining technology.Data from the assay component BSK_LPS_SRB was analyzed into 1 assay endpoint. This assay endpoint, BSK_LPS_SRB, was analyzed with bidirectional fitting relative to DMSO as the negative control and baseline of activity. Using a type of viability reporter, gain or loss-of-signal activity can be used to understand changes in the signaling. Furthermore, this assay endpoint can be referred to as a primary readout, because this assay has produced multiple assay endpoints where this one serves a signaling function. To generalize the intended target to other relatable targets, this assay endpoint is annotated to the cell morphology intended target family, where the subfamily is cell conformation.
The levels of cell surface (or secreted, indicated by the prefix "s") biomarker endpoints were measured by ELISA. Overt cytotoxicity to cells in confluent adherent cultures (all systems other than the BT system) was assessed by measuring total protein levels using sulforhodamine B (SRB) staining in parallel cultures at the time of biomarker measurements, indicated as SRB endpoints. For proliferation assays for adherent cell types, individual cell types are cultured at sub-confluence and relative cell numbers quantified by SRB staining at time points optimized for each system (48 h: 3C and CASM3C systems; 72 h: BT and HDF3CGF systems; 96 h: SAg system). SRB was performed by staining cells with 0.1% SRB after fixation with 10% TCA and reading wells at 560 nm.Viability and proliferation of PBMC (T cells) was quantified by Alamar Blue reduction for the SAg and BT systems. For PBMC viability (referred to as PBMC Cytotoxicity within the assay endpoint names), cells were plated (75,000/well in a 96-well plate) and then chemical samples added for 1 h before addition of activators, SEB and TSST-1 (20 ng/mL final concentration each). Cells were incubated for 90 h. Then, Alamar Blue (20 uL/well) (Invitrogen, Cat DAL1100) was added for 6 h, and the plates were read with a fluorescence microplate reader at 546/580 nm (excitation/emission). For PBMC proliferation, cells were plated and activated as above but incubated for only 16 h prior to addition of Alamar Blue. Plates were read after 6 h.
With `N#CN`, the result was inactive. Consider `OCCOc1ccccc1`, for which the result was inactive. With `Clc1ccccc1-c1nnc(-c2ccccc2Cl)nn1`, the outcome was inactive. On to `CCS(=O)(=O)c1cccnc1S(=O)(=O)NC(=O)Nc1nc(OC)cc(OC)n1`, for which the result was inactive. With `COP(=S)(OC)Oc1ccc([N+](=O)[O-])cc1`, the AC50 was 10.5 µM (active). Same read-out and setting: then `CC(C)(C)C(O)/C(=C\c1ccc(Cl)cc1Cl)n1cncn1` (stereo not given), with 31 µM (active). For the compound `Cc1[nH]c(=O)n(C(C)(C)C)c(=O)c1Cl`, the result was inactive. On the same count and under the same terms, as for `O=C(NC(=O)c1c(F)cccc1F)Nc1ccc(OC(F)(F)C(F)OC(F)(F)F)c(Cl)c1` (stereo not given), the entry is “inactive”. On to `CCC(C)(NC(=O)c1cc(Cl)c(C)c(Cl)c1)C(=O)CCl` (stereo not given), for which the AC50 is 20 µM (active).

Turning to `CC(C)(C)C(O)C(Oc1ccc(Cl)cc1)n1cncn1` (stereo not given), the outcome was inactive. On to `COC(=O)c1ccccc1S(=O)(=O)NC(=O)N(C)c1nc(C)nc(OC)n1`, for which the result was inactive. On the same count and under the same terms, as for `COC(=O)c1ccccc1S(=O)(=O)NC(=O)Nc1nc(C)nc(OC)n1`, the entry is “inactive”. Regarding `COC(=O)c1ccccc1CS(=O)(=O)NC(=O)Nc1nc(OC)cc(OC)n1`, the outcome was inactive. `O=[N+]([O-])/N=C1\NCCN1Cc1ccc(Cl)nc1`: the result was inactive.

Regarding `CCOC1Oc2ccc(OS(C)(=O)=O)cc2C1(C)C` (stereo not given), the outcome was inactive. In the case of `Oc1cc(Cl)ccc1Oc1ccc(Cl)cc1Cl`, the AC50 was 17.1 µM (active) and 19.7 µM (active) and 18.7 µM (active). Regarding `CNC(=O)CSP(=S)(OC)OC`, the result was inactive. For the compound `O=S(=O)(O)C(F)(F)C(F)(F)C(F)(F)C(F)(F)C(F)(F)C(F)(F)C(F)(F)C(F)(F)F`, the outcome was inactive. Same read-out and setting: as for `CNC(=O)/C=C(\C)OP(=O)(OC)OC`, the entry is “inactive”; as for `CCCN(CCC)c1c([N+](=O)[O-])cc(C(F)(F)F)cc1[N+](=O)[O-]`, “inactive”.

Turning to `CC[C@H](C)[C@H]1O[C@]2(C=C[C@@H]1C)C[C@@H]1C[C@@H](C/C=C(\C)[C@@H](O[C@H]3C[C@H](OC)[C@@H](O[C@H]4C[C@H](OC)[C@@H](O)[C@H](C)O4)[C@H](C)O3)[C@@H](C)/C=C/C=C3\CO[C@@H]4[C@H](O)C(C)=C[C@@H](C(=O)O1)[C@]34O)O2` (tested in a mixture with another compound), the AC50 was 6.41 µM (active). As for `COc1cc(OC)nc(NC(=O)NS(=O)(=O)c2cc(NC=O)ccc2C(=O)N(C)C)n1`, the outcome was inactive.

Take `COc1nn(CSP(=S)(OC)OC)c(=O)s1`: the result was inactive.

With `CCC(C)Nc1c([N+](=O)[O-])cc(C(C)(C)C)cc1[N+](=O)[O-]` (stereo not given), the AC50 was 20 µM (active). For the compound `CN1CSC(=S)N(C)C1`, the outcome was inactive. Take `CCCN(CCOc1c(Cl)cc(Cl)cc1Cl)C(=O)n1ccnc1`: the concentration at half-maximal activity (AC50) was 31.4 µM (active). On to `CCOc1nc(NC)nc(NC(=O)NS(=O)(=O)c2ccccc2C(=O)OC)n1`, for which the result was inactive. On to `CC1(C)C(C=C(Cl)Cl)C1C(=O)OC(C#N)c1ccc(F)c(Oc2ccccc2)c1` (stereo not given), for which the AC50 is 6.63 µM (active). For the compound `CCC(C)(C)C(=O)OC1=C(c2ccc(Cl)cc2Cl)C(=O)OC12CCCCC2`, the AC50 is 28.6 µM (active).

For `O=C(O)COc1ccc(Cl)cc1Cl`, the result was inactive. Same read-out and setting: as for `[2H]C1([2H])[n+]2ccccc2-c2cccc[n+]2C1([2H])[2H]`, the entry is “inactive”. Regarding `CC1(c2ccc(Oc3ccccc3)cc2)OC(=O)N(Nc2ccccc2)C1=O` (stereo not given), the half-maximal activity concentration (AC50) is 31 µM (active). Still for that read-out and setting: then `O=C1c2ccccc2C(=O)N1SC(Cl)(Cl)Cl`, with 0.303 µM (active). On the same count and under the same terms, as for `CC(C)OC(=O)Nc1cccc(Cl)c1`, the figure is 3.97 µM (active).

As to `COP(=O)(OC)OC=C(Cl)Cl`, the result was inactive. The same measure, in the same setting: as for `O=C(O)CCCOc1ccc(Cl)cc1Cl`, the entry is “inactive”. Take `CCOCN(C(=O)CCl)c1c(C)cccc1CC`: the AC50 was 22.7 µM (active).

Turning to `CCN(CC)C(=O)SCc1ccc(Cl)cc1`, the result was inactive. In the case of `O=C(Nc1ccccc1)Nc1cnns1`, the result was inactive. With `ClC1C(Cl)C(Cl)C(Cl)C(Cl)C1Cl` (stereo not given), the outcome was inactive.
